The values below come from PubChem BioAssay.

As usually defined, the viability is a read-out of living cells in per cent, often relative to untreated cells.

Assay [1] in a line: P. berghei load reduction in hepatocytes – cell-based, HepG2, luciferase luminescence, HepG2 viability, primary screen (AID 624349; in the data active = parasite load remaining mostly below about 12%, no sharp cut-off; inactive = mostly above about 10%;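 also: 100% = mean of DMSO negative control wells on the same plate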). Particulars: P. berghei liver stage in HepG2, luciferase luminescence, concentration not given here; parasite load remaining: stronger effect = lower value; viability: measured here: HepG2 viability without parasites.
Assay [2] is described as follows: viability loss with induced miR-34 in A549 – imaging, A549 dox-inducible miR-34, nuclei and caspase counts, primary screen (AID 1347080). The settings on record: A549 miR-34 inducible, Hoechst nuclei count, 48 h.
Assay [3] is described as follows: MELAS cybrid and Rieske KO viability enhancers – cell-based, MELAS cybrids, Rieske KO mouse fibroblasts, CellTiter-Glo, primary screen (AID 1508586;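 active = mean z-score across replicates of 1.96 or higher in either the MELAS or the Rieske mutant cell line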;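 also: z relative to plate mean and SD of compound and empty wells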). Particulars: low glucose. For orientation: In ATP-based viability assays light output follows the ATP content of the culture.
Assay [4] can be described thus: galactose survival enhancers in mitochondrial complex I cybrids – cell-based, galactose medium, ATP luminescence, primary screen (AID 1645843;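 active = z-score of at least 1.8 in each of two replicates, scored against plate mean and spread of sample wells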;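 also: positive z means more ATP and so rescue of galactose-driven cybrid death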). Particulars: complex I mutant cybrid cells, 72 h, stronger effect = higher value.
Assay [5] addresses NAD(+) hydrolase SARM1 (Homo sapiens) (UniProt Q6SZW1). In words: blocking NAD cleavage by SARM1 SAM-TIR – cell lysate, NAD-Glo luminescence (AID 1508614;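 active = compound whose remaining NAD level is above about 45 nM, limit read from the data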;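 also: higher remaining NAD means stronger inhibition of SARM1 NADase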). Particulars: SAM-TIR HEK293T lysate NADase, at 1 µM, stronger effect = higher value.
Assay [6] has as its target Mitogen-activated protein kinase 7 (Homo sapiens) (UniProt Q13164). As to the kind of experiment: Gal4-ERK5 driven luciferase induction – cell-based, HTS, primary screen (AID 1508626;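 active = luciferase signal above three times the same-plate solvent-only control wells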;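 also: luciferase driven by Gal4-ERK5 fusion binding five Gal4 sites before minimal TATA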). Particulars: HeLa Gal4-ERK5 transactivation, 18 h, at 5 µM, stronger effect = higher value.
The nature of assay [7]: compounds altering viability of human ES cells (AID 493140; call rule not given here;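 also: cells exposed to compounds for four days before counting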). The settings on record: human embryonic stem cell survival screen; stronger effect = higher value.
For assay [8], the target named is ATP-dependent translocase ABCB1 (Homo sapiens) (UniProt P08183). In words: P-glycoprotein substrate transport blockade – cell-based (AID 377; in the data active = fluorescence slope change above about 50%). The settings on record: MDR1-expressing cells, fluorescent substrate accumulation slope; stronger effect = higher value; concentration not given here.
[9] abbreviates: stronger effect = lower value, cell number ratio, induced over uninduced.
The mark [10] stands for this setting: measured here: relative caspase fold change +Dox/-Dox.
[11] abbreviates: measured here: total cells with miR-34 induction, stronger effect = lower value.
[12] abbreviates: measured here: total cells without miR-34 induction.
Where [13] appears, read: MELAS cybrid survival, CellTiter-Glo 48 h, stronger effect = higher value.
Setting [14] is: Rieske KO mouse fibroblast survival, CellTiter-Glo 72 h.

Where “and” joins values, the source holds several entries; their conditions need not be identical. Equal entries are not always repeated. Inconclusive results are not listed. Calls of active or inactive are those of the source.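 The calls were made as follows, unless noted: active = compounds whose cell count with miR-34 switched on is under 0.7 times the count with it off; inactive = the rest.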

Chain of NAD(+) hydrolase SARM1 (Homo sapiens) (Q6SZW1 whole entry, looked up, the tested form may be a part): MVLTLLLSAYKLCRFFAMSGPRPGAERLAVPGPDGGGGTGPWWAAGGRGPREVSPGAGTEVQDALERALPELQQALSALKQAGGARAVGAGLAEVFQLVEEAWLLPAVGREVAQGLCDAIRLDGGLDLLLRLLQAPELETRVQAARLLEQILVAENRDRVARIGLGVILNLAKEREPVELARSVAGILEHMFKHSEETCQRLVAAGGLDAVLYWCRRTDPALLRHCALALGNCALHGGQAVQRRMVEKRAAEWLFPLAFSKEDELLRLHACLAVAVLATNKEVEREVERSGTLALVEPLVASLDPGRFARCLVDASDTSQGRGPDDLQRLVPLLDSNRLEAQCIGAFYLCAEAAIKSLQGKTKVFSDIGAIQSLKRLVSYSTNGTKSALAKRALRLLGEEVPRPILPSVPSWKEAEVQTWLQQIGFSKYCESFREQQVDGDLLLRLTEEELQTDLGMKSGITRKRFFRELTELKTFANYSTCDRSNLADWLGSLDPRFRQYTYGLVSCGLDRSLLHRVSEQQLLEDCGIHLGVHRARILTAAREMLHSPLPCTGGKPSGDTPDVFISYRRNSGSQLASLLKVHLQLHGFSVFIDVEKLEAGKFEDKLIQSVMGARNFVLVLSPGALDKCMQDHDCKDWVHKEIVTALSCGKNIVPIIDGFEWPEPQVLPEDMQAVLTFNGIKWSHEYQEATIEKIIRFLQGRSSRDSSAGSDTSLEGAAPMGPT
Chain of Mitogen-activated protein kinase 7 (Homo sapiens) (Q13164 whole entry, looked up, the tested form may be a part): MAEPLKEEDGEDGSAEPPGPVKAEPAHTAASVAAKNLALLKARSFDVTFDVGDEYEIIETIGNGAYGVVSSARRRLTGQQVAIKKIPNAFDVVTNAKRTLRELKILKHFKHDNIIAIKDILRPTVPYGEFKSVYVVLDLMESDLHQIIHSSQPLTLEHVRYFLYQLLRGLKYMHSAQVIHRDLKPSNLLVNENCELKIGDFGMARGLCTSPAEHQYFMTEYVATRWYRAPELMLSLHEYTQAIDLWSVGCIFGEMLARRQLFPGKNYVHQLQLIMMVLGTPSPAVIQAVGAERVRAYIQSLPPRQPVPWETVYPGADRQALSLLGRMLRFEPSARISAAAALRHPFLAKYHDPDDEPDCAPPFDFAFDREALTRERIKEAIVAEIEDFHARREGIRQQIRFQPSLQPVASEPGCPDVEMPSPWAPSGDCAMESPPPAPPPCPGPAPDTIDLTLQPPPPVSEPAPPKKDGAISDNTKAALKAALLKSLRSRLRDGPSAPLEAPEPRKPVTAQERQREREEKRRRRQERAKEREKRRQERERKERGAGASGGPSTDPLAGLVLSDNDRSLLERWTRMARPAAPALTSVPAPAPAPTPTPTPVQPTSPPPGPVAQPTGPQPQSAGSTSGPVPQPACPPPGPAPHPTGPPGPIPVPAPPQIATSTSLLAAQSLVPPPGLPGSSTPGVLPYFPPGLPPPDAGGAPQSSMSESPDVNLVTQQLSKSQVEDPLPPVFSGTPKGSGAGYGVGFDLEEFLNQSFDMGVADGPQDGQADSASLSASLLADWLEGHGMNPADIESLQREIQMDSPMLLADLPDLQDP
Chain of ATP-dependent translocase ABCB1 (Homo sapiens) (P08183 whole entry, looked up): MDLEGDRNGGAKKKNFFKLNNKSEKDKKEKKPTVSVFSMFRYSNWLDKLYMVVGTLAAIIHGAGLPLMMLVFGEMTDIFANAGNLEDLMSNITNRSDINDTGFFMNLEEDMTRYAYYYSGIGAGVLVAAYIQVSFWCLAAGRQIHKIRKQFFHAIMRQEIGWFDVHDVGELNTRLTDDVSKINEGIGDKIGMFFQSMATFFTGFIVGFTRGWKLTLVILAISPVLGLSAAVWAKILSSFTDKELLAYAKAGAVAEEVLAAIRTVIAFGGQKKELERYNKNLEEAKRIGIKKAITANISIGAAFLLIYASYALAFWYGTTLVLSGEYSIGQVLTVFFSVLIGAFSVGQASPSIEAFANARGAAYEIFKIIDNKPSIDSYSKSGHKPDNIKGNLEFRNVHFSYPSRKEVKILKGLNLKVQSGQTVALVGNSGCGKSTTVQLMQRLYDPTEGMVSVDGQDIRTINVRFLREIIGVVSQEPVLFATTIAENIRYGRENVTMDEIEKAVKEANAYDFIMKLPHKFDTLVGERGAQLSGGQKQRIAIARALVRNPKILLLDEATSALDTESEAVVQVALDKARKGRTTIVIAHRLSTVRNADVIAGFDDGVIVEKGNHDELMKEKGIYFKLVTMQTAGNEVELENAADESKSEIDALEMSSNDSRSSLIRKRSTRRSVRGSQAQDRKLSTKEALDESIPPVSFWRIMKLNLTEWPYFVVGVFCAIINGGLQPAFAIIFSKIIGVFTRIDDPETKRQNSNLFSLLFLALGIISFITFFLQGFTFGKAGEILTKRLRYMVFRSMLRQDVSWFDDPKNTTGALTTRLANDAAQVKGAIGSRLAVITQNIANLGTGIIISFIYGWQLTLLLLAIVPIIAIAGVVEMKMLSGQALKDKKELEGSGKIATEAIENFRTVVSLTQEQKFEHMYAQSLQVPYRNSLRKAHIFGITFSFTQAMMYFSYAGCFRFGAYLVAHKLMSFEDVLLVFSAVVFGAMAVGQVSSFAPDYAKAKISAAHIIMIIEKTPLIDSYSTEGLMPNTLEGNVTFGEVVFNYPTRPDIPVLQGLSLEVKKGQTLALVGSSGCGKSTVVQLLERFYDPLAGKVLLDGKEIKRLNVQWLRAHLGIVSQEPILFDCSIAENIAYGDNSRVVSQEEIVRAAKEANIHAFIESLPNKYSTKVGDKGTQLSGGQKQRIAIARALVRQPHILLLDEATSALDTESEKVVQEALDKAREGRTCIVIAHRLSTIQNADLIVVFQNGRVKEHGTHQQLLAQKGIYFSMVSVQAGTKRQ

On to `CCC1C(=O)OCC1Cc1cncn1C` (centres undefined), for which the parasite load remaining in assay [1] is 38.7% (inactive). Also, the viability in assay [1] was found to be 114%. Besides, the fold change was 0.926 (inactive) and 0.807 (inactive) and 0.899 (inactive) in assay [2] (setting [9]); 1.4 and 2.3 and 1.43 in assay [2] (setting [10]). Besides, the cell count in assay [2] (setting [11]) was 9120 and 8440 and 10400; in assay [2] (setting [12]), 9850 and 10500 and 11500. For the same compound, the z-score in assay [3] (setting [13]) was -0.194 (inactive) and -0.728 (inactive); in assay [3] (setting [14]) it was -0.153 and 0.0525; in assay [4] it was 1.16 (inactive) and 0.695 (inactive).
For the compound `NCCc1ccc(S(N)(=O)=O)cc1`, the fold change was 0.884 (inactive) in assay [2] (stronger effect = lower value) and 0.315 in assay [2] (setting [10]). Also, the cell count in assay [2] (setting [11]) amounted to 9210; in assay [2] (setting [12]) it was 10400. Also, the z-score in assay [3] (setting [13]) is -0.0994 (inactive); in assay [3] (setting [14]) it was 0.0645; in assay [4], 0.495 (inactive).
Regarding `C=C1C[C@@H]2[C@@H](CC[C@@]3(C)C(=O)CC[C@@H]23)[C@@]2(C)C=CC(=O)C=C12`, the fold change in assay [2] (stronger effect = lower value) was 1.01 (inactive); in assay [2] (setting [10]) it was 1.02. The cell count in assay [2] (setting [11]) is 7640; in assay [2] (setting [12]), 7540. Besides, the values for the z-score in assay [3] (setting [13]) and in assay [3] (setting [14]) were -0.495 (inactive) and 0.156, respectively.
Take `CN1C[C@H](C(=O)N[C@]2(C)O[C@@]3(O)[C@@H]4CCCN4C(=O)[C@H](Cc4ccccc4)N3C2=O)C=C2c3cccc4[nH]cc(c34)C[C@H]21`: in assay [1], the parasite load remaining is 33.4% (inactive). Also, the viability in assay [1] is 106%. For the same compound, the fold change was 0.866 (inactive) in assay [2] (stronger effect = lower value) and 1.34 in assay [2] (setting [10]). The cell count in assay [2] (setting [11]) was found to be 8820; in assay [2] (setting [12]), 10200. For the same compound, the z-score was -0.409 (inactive) in assay [3] (setting [13]), -0.32 in assay [3] (setting [14]) and 1.08 (inactive) in assay [4]. For the same compound, the remaining NAD in assay [5] was 10 nM (inactive). The luciferase signal in assay [6] is 80 AU (inactive).
Consider `CC[C@@]1(O)C(=O)OCc2c1cc1n(c2=O)Cc2cc3c(O)cccc3nc2-1`, for which, in assay [1], the parasite load remaining was 25.4% (inactive). For the same compound, the viability in assay [1] was 34%. In addition, the fold change is 0.938 (inactive) and 1.02 (inactive) in assay [2] (stronger effect = lower value); 0.873 and 1 in assay [2] (setting [10]). For the same compound, the cell count in assay [2] (setting [11]) was 1030 and 1460; in assay [2] (setting [12]), 1100 and 1430. The results for the z-score in assay [3] (setting [13]), in assay [3] (setting [14]) and in assay [4] were -1.16 (inactive), -0.93 and -2.13 (inactive), respectively.
In the case of `Clc1ccc(C(Cn2ccnc2)OCc2ccc(Sc3ccccc3)cc2)c(Cl)c1` (centres undefined), the fold change in assay [2] (setting [9]) is 0.851 (inactive); in assay [2] (setting [10]), 0.891. Also, the values for the cell count in assay [2] (setting [11]) and in assay [2] (setting [12]) were 6850 and 8050, respectively. The z-score in assay [3] (setting [13]) is -0.265 (inactive); in assay [3] (setting [14]), 0.16.
On to `CC(Cc1ccccc1)NCCC(c1ccccc1)c1ccccc1` (centres undefined), for which the survival in assay [7] was 2.25 (inactive). Further, in assay [1], the parasite load remaining is 54.7% (inactive). Further, the viability in assay [1] stood at 77.6%. Moreover, the fold change in assay [2] (stronger effect = lower value) is 1.36 (inactive); in assay [2] (setting [10]), 0.226. Moreover, the values for the cell count in assay [2] (setting [11]) and in assay [2] (setting [12]) were 3500 and 2580, respectively. In addition, the z-score in assay [3] (setting [13]) was -0.835 (inactive) and -1.25 (inactive); in assay [3] (setting [14]) it was -0.134 and -0.319; in assay [4], -2.66 (inactive).
For `C/C=C/N1CC[C@]23CCCC[C@H]2[C@H]1Cc1ccc(O)cc13`, in assay [1], the parasite load remaining is 46.3% (inactive). Besides, the viability in assay [1] came out at 104%. Moreover, the fold change was 0.904 (inactive) in assay [2] (stronger effect = lower value) and 1.04 in assay [2] (setting [10]). Also, the cell count amounted to 9380 in assay [2] (setting [11]) and 10400 in assay [2] (setting [12]). For the same compound, the figures for the z-score in assay [3] (setting [13]), in assay [3] (setting [14]) and in assay [4] were -1.07 (inactive), -0.504 and 0.26 (inactive), respectively.
`C=C(C)[C@@H]1C2C(=O)O[C@H]1[C@H]1OC(=O)[C@@]34OC3C[C@]2(O)[C@@]14C` (some centres undefined): the parasite load remaining in assay [1] was 103% (inactive). The viability in assay [1] came out at 99.2%. Besides, the fold change in assay [2] (setting [9]) was 0.887 (inactive); in assay [2] (setting [10]) it was 0.911. Further, the cell count is 8720 in assay [2] (setting [11]) and 9830 in assay [2] (setting [12]). For the same compound, the z-score in assay [3] (setting [13]) is 0.399 (inactive); in assay [3] (setting [14]), 0.218.
With `C[C@]12CCC(O)CC1=CCC1C2CC[C@@]2(C)C1CC[C@]2(C)O` (some centres undefined), the results for the fold change in assay [2] (stronger effect = lower value) and in assay [2] (setting [10]) were 0.929 (inactive) and 1.41, respectively. Also, the results for the cell count in assay [2] (setting [11]) and in assay [2] (setting [12]) were 9340 and 10100, respectively. Further, in assay [4], the z-score is -0.34 (inactive).
With `C[N+]1([O-])[C@@H]2CC(OC(=O)[C@H](CO)c3ccccc3)C[C@H]1[C@@H]1O[C@@H]12` (some centres undefined), the fluorescence slope change in assay [8] is 76.2% (active). Moreover, in assay [7], the survival was 10.4 (inactive). For the same compound, the parasite load remaining in assay [1] was 3.97% (inactive) and 96.4% (inactive). In addition, the viability in assay [1] is 30.6% and 90.4%. Further, the fold change was 0.882 (inactive) in assay [2] (setting [9]) and 1.03 in assay [2] (setting [10]). The results for the cell count in assay [2] (setting [11]) and in assay [2] (setting [12]) were 8380 and 9510, respectively. In addition, the figures for the z-score in assay [3] (setting [13]) and in assay [3] (setting [14]) were -1.22 (inactive) and -0.531, respectively.
On to `CN1CC[C@@]2(C)c3cc(O)ccc3N(C)[C@H]12`, for which, in assay [1], the parasite load remaining was 82.4% (inactive). In addition, the viability in assay [1] worked out at 73.5%. In addition, the fold change in assay [2] (setting [9]) is 0.908 (inactive); in assay [2] (setting [10]), 0.758. Also, the values for the cell count in assay [2] (setting [11]) and in assay [2] (setting [12]) were 8570 and 9440, respectively. Moreover, the z-score in assay [3] (setting [13]) was 0.308 (inactive); in assay [3] (setting [14]), 1.44.
With `CC1CCCC(O)CCCCCc2cc(O)cc(O)c2C(=O)O1` (centres undefined), the results for the fold change in assay [2] (stronger effect = lower value) and in assay [2] (setting [10]) were 0.901 (inactive) and 1.75, respectively. Besides, the cell count was determined as 8720 in assay [2] (setting [11]) and 9680 in assay [2] (setting [12]). Besides, in assay [4], the z-score is -0.095 (inactive).
On to `C[C@H]1CN(C2CCC(C#N)(c3ccc(F)cc3)CC2)CC[C@@]1(C(=O)O)c1ccccc1` (some centres undefined), for which, in assay [1], the parasite load remaining is 36.7% (inactive). The viability in assay [1] was determined as 68%. In addition, the fold change in assay [2] (stronger effect = lower value) was 0.857 (inactive); in assay [2] (setting [10]), 1.09. For the same compound, the cell count in assay [2] (setting [11]) was 9640; in assay [2] (setting [12]), 11200. Moreover, the z-score in assay [3] (setting [13]) was 0.032 (inactive); in assay [3] (setting [14]), 0.209; in assay [4] it was 0.74 (inactive).
Consider `CN1[C@@H]2CC[C@H]1CC(OC1c3ccccc3CCc3ccccc31)C2` (some centres undefined), for which the parasite load remaining in assay [1] is 67% (inactive). The viability in assay [1] amounted to 69.7%. For the same compound, the fold change in assay [2] (setting [9]) was 0.913 (inactive); in assay [2] (setting [10]) it was 0.451. Further, the results for the cell count in assay [2] (setting [11]) and in assay [2] (setting [12]) were 8290 and 9070, respectively. Besides, the z-score in assay [3] (setting [13]) was -1.44 (inactive); in assay [3] (setting [14]), 0.907.
Consider `CC(=O)OCC(=O)[C@H]1CC[C@H]2[C@@H]3CC[C@H]4C[C@H](O)CC[C@]4(C)[C@H]3C(=O)C[C@]12C`, for which, in assay [7], the survival was 32.2 (inactive). For the same compound, in assay [1], the parasite load remaining was 133% (inactive). Moreover, in assay [1], the viability amounted to 77.5%. Moreover, the fold change in assay [2] (stronger effect = lower value) is 0.969 (inactive); in assay [2] (setting [10]), 0.588. In addition, the cell count was 8940 in assay [2] (setting [11]) and 9230 in assay [2] (setting [12]). The z-score was -0.0226 (inactive) in assay [3] (setting [13]) and 0.294 in assay [3] (setting [14]).
On to `COc1cccc([C@@]2(O)CCCCC2CN(C)C)c1` (some centres undefined), for which the fold change is 0.881 (inactive) in assay [2] (stronger effect = lower value) and 1.09 in assay [2] (setting [10]). For the same compound, the cell count in assay [2] (setting [11]) came to 9920; in assay [2] (setting [12]), 11300. Moreover, the z-score in assay [4] was 0.56 (inactive).
`C#CC(C)(O)CC` (centres undefined): the fold change in assay [2] (stronger effect = lower value) is 0.85 (inactive); in assay [2] (setting [10]) it was 1.03. Also, the cell count in assay [2] (setting [11]) was 8040; in assay [2] (setting [12]), 9450. In addition, the remaining NAD in assay [5] is 10 nM (inactive).
Consider `CCCCCC=CCC=CCC=CCC=CCCCC(=O)Nc1ccc(O)cc1`, for which the fold change is 0.829 (inactive) in assay [2] (setting [9]) and 1.13 in assay [2] (setting [10]). The cell count in assay [2] (setting [11]) was determined as 7710; in assay [2] (setting [12]) it was 9290. Also, the z-score in assay [4] was -1.44 (inactive).
